The record followed here is PubChem BioAssay (Tox21).

The target in test [1] is Cytochrome P450 2C9 (Homo sapiens) (UniProt P11712). Put plainly: Cytochrome P450 Family 2 Subfamily C Member 9 (CYP2C9) small molecule antagonists: luciferase reporter qHTS assay (AID 1671198). Put shortly:
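Enzyme-substrate mix preincubated with compound 10 min at room temperature; reaction started with NADPH regeneration solution, 1 h 37C. Luminescent luciferin product read after 20 min detection reagent.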

Test [2] addresses Cytochrome P450 1A2 (Homo sapiens) (UniProt P05177). Put plainly: Cytochrome P450 Family 1 Subfamily A Member 2 (CYP1A2) small molecule antagonists: luciferase reporter qHTS assay (AID 1671199). The gist of the method:
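P450-Glo CYP1A2 enzyme–proluciferin substrate mix with compound 10 min at room temperature, then NADPH regeneration 1 h at room temperature. Luciferin detection reagent added, luminescence read after 20 min; furafylline positive control.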
On the technique in general: A reporter such as luciferase makes a cellular process visible.

Test [3] addresses Voltage-gated inwardly rectifying potassium channel KCNH2 (Homo sapiens) (UniProt Q12809). Put plainly: Human Ether-a-go-go-Related Gene (hERG) channel small molecule antagonists: fluorescence cell-based qHTS assay (AID 1671200). Put shortly: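 Cell line hERG-U2OS; dye FluxOR II, 1 h RT dark; Tl+ stimulus; ex 480/em 540 nm, read each second for 2 min.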
For orientation: The hERG channel carries a current that helps repolarise heart muscle cells.

For test [4], the target named is Cytochrome P450 3A4 (Homo sapiens) (UniProt P08684). Put plainly: Cytochrome P450 Family 3 Subfamily A Member 4 (CYP3A4) small molecule antagonists: luciferase reporter qHTS assay (AID 1671201). The gist of the method:
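Room-temperature assay throughout: 10 min compound–enzyme/substrate preincubation, 1 h reaction after NADPH regeneration solution, 20 min detection. Luciferin formed from proluciferin substrate is quantified by luminescence.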

Inconclusive results are not listed. Unmarked numbers belong to inactive results. The source made the active and inactive calls. The call rests on the fitted dose curve; in most records, active means well fitted curve in the direction sought with a large enough effect in the repeat runs; inconclusive means weak or mixed curves; inactive means no such curve, though single readings can be large; an effect the other way counts as inactive or inconclusive.
Further: nearly all actives have a fitted effect of over 50% in size.
Potency means the concentration at half of the fitted maximal effect.

Sequence of Cytochrome P450 1A2 (Homo sapiens) (P05177 whole entry, looked up): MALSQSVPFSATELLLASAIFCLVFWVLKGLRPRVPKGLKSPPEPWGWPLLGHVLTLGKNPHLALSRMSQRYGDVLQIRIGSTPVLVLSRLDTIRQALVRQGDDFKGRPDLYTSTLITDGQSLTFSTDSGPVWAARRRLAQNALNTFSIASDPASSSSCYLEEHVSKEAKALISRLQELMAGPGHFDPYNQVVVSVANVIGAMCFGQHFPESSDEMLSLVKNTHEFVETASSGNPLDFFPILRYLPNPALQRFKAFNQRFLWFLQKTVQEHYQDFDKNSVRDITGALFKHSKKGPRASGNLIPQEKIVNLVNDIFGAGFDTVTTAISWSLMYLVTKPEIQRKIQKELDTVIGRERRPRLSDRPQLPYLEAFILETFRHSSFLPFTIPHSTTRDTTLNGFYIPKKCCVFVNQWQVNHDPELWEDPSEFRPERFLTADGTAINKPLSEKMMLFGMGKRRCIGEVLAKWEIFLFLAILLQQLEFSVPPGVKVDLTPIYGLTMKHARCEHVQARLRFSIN
Sequence of Voltage-gated inwardly rectifying potassium channel KCNH2 (Homo sapiens) (Q12809 whole entry, looked up): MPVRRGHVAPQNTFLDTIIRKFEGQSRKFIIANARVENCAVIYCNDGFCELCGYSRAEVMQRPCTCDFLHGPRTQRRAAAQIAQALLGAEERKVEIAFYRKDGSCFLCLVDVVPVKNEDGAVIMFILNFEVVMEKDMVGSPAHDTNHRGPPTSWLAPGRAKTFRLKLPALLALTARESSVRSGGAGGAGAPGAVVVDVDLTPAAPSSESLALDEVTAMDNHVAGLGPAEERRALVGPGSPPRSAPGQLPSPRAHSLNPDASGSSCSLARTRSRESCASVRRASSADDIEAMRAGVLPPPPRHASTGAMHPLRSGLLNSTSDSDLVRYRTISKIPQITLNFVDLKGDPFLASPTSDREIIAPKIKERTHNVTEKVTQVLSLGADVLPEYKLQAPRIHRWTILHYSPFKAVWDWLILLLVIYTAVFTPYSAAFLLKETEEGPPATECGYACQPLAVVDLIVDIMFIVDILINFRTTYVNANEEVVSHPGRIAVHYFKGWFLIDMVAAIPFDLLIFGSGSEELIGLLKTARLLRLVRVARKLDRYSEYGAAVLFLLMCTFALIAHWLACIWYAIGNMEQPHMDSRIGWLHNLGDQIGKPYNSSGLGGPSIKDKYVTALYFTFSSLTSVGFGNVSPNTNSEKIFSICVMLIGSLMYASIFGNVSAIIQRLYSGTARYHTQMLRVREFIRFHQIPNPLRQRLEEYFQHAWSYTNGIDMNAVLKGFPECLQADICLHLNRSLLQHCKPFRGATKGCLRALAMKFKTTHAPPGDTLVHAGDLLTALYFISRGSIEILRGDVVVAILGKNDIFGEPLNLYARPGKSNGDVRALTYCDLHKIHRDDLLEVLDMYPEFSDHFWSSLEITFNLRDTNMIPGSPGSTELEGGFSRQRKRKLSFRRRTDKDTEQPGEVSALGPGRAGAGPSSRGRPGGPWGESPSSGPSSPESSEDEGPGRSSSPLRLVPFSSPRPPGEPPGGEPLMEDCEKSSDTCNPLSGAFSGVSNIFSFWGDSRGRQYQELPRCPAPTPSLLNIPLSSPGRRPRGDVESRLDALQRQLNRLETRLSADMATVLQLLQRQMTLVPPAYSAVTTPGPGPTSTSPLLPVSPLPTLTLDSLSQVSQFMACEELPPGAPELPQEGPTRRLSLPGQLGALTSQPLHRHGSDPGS
Sequence of Cytochrome P450 2C9 (Homo sapiens) (P11712 whole entry, looked up): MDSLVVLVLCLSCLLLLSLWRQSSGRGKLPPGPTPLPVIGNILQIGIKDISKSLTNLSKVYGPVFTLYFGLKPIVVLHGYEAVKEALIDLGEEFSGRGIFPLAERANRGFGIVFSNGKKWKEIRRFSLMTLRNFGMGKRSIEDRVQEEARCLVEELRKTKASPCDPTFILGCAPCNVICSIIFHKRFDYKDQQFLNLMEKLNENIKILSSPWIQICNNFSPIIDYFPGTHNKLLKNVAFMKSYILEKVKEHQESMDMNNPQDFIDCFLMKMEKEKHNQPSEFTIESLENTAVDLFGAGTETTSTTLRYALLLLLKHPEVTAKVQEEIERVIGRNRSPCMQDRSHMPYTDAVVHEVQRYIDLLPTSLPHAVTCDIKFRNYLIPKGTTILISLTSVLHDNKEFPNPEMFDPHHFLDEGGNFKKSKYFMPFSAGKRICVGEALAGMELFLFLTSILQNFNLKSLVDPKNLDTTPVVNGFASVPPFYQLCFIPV
Sequence of Cytochrome P450 3A4 (Homo sapiens) (P08684 whole entry, looked up): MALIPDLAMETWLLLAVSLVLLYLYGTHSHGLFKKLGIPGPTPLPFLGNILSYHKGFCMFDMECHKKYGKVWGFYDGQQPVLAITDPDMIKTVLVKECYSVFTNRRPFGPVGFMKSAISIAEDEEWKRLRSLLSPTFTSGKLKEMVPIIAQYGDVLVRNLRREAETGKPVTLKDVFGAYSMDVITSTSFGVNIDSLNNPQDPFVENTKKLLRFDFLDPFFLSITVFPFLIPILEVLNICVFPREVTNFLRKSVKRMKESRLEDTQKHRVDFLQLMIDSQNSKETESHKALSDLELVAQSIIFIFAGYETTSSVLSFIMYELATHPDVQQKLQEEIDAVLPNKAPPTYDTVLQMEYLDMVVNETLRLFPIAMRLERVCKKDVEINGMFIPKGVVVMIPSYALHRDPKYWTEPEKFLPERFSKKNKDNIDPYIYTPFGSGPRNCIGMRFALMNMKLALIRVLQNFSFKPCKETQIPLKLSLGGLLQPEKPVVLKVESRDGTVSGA

Turning to `Cc1ccc(C)o1`, the Potency result in test [1], in test [2], in test [3] and in test [4] was “inactive” throughout.

As for `CCCCCCCCC(CO)CCCCCC` (stereo not drawn), the Potency in test [1] is 25.2 µM (active). Further, the Potency result in test [3] was “inactive”.

In the case of `CCCOc1ccc2nc(NC(=O)OC)[nH]c2c1`, the Potency entry in test [1], in test [2], in test [3] and in test [4] was “inactive” throughout.

For the compound `CCN(CC)CCc1nc(-c2ccccc2)no1`, the Potency entry in test [1], in test [3] and in test [4] was “inactive” throughout.

As for `CC(=O)NCCCS(=O)(=O)O`, the Potency entry in test [1], in test [3] and in test [4] was “inactive” in each case.

Take `O=C(Cl)c1ccc([N+](=O)[O-])cc1`: the Potency result in test [1], in test [3] and in test [4] was “inactive” in each case. For the same compound, in test [2], the Potency is 55.4 µM (active).

For the compound `CC(C)(C)c1ccc(S)cc1`, the Potency in test [1] is 31.7 µM (active). Also, the Potency entry in test [3] and in test [4] was “inactive” throughout.

For the compound `CCOC(=O)C1=NN(c2ccccc2)C(=O)C1`, the Potency in test [1] is 71 µM (active). Also, the Potency result in test [3] and in test [4] was “inactive” in each case.

As for `CC(C)(C)c1ccc(OCC2CO2)cc1` (stereo not drawn), the Potency in test [1] is 72.4 µM (active). For the same compound, the Potency result in test [3] and in test [4] was “inactive” each time.

With `O=CNc1ccccc1`, the Potency entry in test [1] and in test [3] was “inactive” in each case.

Regarding `O=C(/C=C/c1ccc(O)c(O)c1)O[C@@H]1C[C@](O)(C(=O)O)C[C@@H](O)[C@H]1O`, the Potency entry in test [1] and in test [3] was “inactive” in each case.

In the case of `C1CCC2OC2C1` (stereo not drawn), the Potency result in test [1], in test [3] and in test [4] was “inactive” in each case.

`OCCC1CCCCN1` (stereo not drawn): the Potency entry in test [1], in test [2], in test [3] and in test [4] was “inactive” throughout.

As for `Cc1ccc(C(C)c2ccc(C)c(C)c2)cc1C`, in test [1], the Potency was 11.2 µM (active). In addition, the Potency entry in test [3] and in test [4] was “inactive” in each case.

`O=[N+]([O-])c1cc[n+]([O-])cc1`: the Potency in test [1] is 39.9 µM (active); in test [2] it was 31.7 µM (active); in test [4] it was 63.3 µM (active). In addition, the Potency entry in test [3] was “inactive”.

For the compound `CCCCc1cc2ccccc2c(OCCN(C)C)n1`, the Potency entry in test [1] and in test [4] was “inactive” throughout. Besides, the results for the Potency in test [2] and in test [3] were 0.436 µM (active) and 3.38 µM (active), respectively.

On to `CC(C)c1cccc(C(C)C)c1NC(=O)NS(=O)(=O)c1cc(C(C)(C)O)co1`, for which, in test [1], the Potency was 35.6 µM (active). Besides, the Potency result in test [3] and in test [4] was “inactive” each time.

With `COCCOCCOCCOCCOC`, the Potency result in test [1], in test [3] and in test [4] was “inactive” throughout. For the same compound, the Potency in test [2] was 35.6 µM (active).

For the compound `CCOc1cc(OCC)c(C(=O)CCC(=O)O)cc1OCC`, the Potency result in test [1], in test [2], in test [3] and in test [4] was “inactive” each time.

Turning to `C=C(C)C(=O)OC(C)C`, the Potency result in test [1], in test [2], in test [3] and in test [4] was “inactive” in each case.

As to `COc1cc(C(C)(C)C)c(O)c(C(C)(C)C)c1`, the Potency was 22.4 µM (active) in test [1], 39.9 µM (active) in test [2] and 35.6 µM (active) in test [4].

For `Oc1ccc(Cc2ccccc2)cc1`, in test [1], the Potency is 65.7 µM (active). The Potency result in test [3] and in test [4] was “inactive” throughout.

Consider `CCCCCOC(=O)COc1cc(N2C(=O)C3=C(CCCC3)C2=O)c(F)cc1Cl`, for which the values for the Potency in test [1], in test [2] and in test [4] were 5.64 µM (active), 31.7 µM (active) and 6.33 µM (active), respectively.

As for `CCN(CC)CCOC(=O)C1(c2ccccc2)CCCC1`, the Potency entry in test [1] and in test [3] was “inactive” throughout.

Take `Cn1c(NCCN(CCO)CCCc2ccc([N+](=O)[O-])cc2)cc(=O)n(C)c1=O`: the Potency result in test [1], in test [2] and in test [4] was “inactive” throughout.

With `CC1=CC(=O)/C(=C(/C)O)C(=O)O1`, the Potency in test [1] was 63.3 µM (active). Besides, the Potency entry in test [3] is “inactive”.

For `COc1ccc(OC)c(OC)c1`, the values for the Potency in test [1] and in test [2] were 22.4 µM (active) and 39.9 µM (active), respectively. The Potency result in test [3] and in test [4] was “inactive” each time.

On to `CCCc1ccccc1`, for which the Potency result in test [1], in test [2], in test [3] and in test [4] was “inactive” in each case.

Turning to `NCCCN(CCO)CCO`, the Potency entry in test [1], in test [3] and in test [4] was “inactive” throughout.

In the case of `CC(C)c1ccccc1C(C)C`, the Potency in test [1] was 39.9 µM (active); in test [2], 35.6 µM (active); in test [4], 22.5 µM (active). The Potency result in test [3] was “inactive”.

For the compound `Cn1c(N)nc2nc[nH]c2c1=O`, the Potency entry in test [1] and in test [3] was “inactive” in each case.

On to `CCOC(=S)SSC(=S)OCC`, for which, in test [1], the Potency was 17.8 µM (active). In addition, the Potency result in test [3] and in test [4] was “inactive” each time.

Take `CCCC(=O)OCC`: the Potency in test [1] was 12.6 µM (active). Further, the Potency entry in test [2], in test [3] and in test [4] was “inactive” each time.

For `O=C(O)c1cn(C2CC2)c2cc(Cl)c(F)cc2c1=O`, the Potency entry in test [1], in test [3] and in test [4] was “inactive” each time.

As to `CC(C(=O)O)c1ccc(-c2ccccc2)c(F)c1` (stereo not drawn), the Potency in test [1] is 25.2 µM (active). Further, the Potency result in test [3] and in test [4] was “inactive” throughout.

Regarding `C=CC(=O)OCC(C)OCC(C)OCC(C)OC(=O)C=C` (stereo not drawn), the Potency is 35.6 µM (active) in test [1], 6.33 µM (active) in test [2] and 5.03 µM (active) in test [4]. Moreover, the Potency result in test [3] was “inactive”.

Regarding `CCN(CC)CCOc1ccc2c(c1)C(=O)c1cc(OCCN(CC)CC)ccc1-2`, the Potency result in test [1] and in test [3] was “inactive” throughout.

As for `CC(=O)Nc1ccc(/C=N/NC(N)=S)cc1`, the Potency result in test [1], in test [2], in test [3] and in test [4] was “inactive” throughout.

Regarding `CC(=O)O[C@@H]1C(=O)O[C@@H]2[C@H]1OC(=O)[C@@H]2OC(C)=O`, the Potency entry in test [1], in test [3] and in test [4] was “inactive” each time.

As to `Cc1nc2ccccc2n1Cc1ccc(Cl)cc1`, the Potency in test [2] was 7.23 µM (active). Moreover, in test [3], the Potency entry was “inactive”.

In the case of `CN1CCN(C2=Nc3cc(Cl)ccc3Nc3ccccc32)CC1`, the Potency result in test [2] is “inactive”.

Take `CN1CCC[C@@H]1c1cccnc1`: the Potency entry in test [2] and in test [3] was “inactive” throughout.

In the case of `CCC(C)N(C)C(=O)c1cc2ccccc2c(-c2ccccc2Cl)n1` (stereo not drawn), the Potency entry in test [2] and in test [3] was “inactive” each time.

With `CCCCC(CC)COCCCN` (stereo not drawn), the Potency in test [2] was 11.1 µM (active); in test [3], 38.5 µM (active).

For the compound `CCCCCCCC/C=C\CCCCCCCC(N)=O`, the Potency in test [2] was 35.6 µM (active). Moreover, the Potency entry in test [3] was “inactive”.

Turning to `Cc1cccc(OCCOc2cccc(C)c2)c1`, the Potency in test [2] is 8.45 µM (active). Moreover, the Potency entry in test [3] is “inactive”.

As for `Cc1ccc(O)c([C@H](CCN(C(C)C)C(C)C)c2ccccc2)c1`, in test [2], the Potency result was “inactive”.

With `O=C(O)Cc1sc(-c2ccccc2)nc1-c1ccc(Cl)cc1`, in test [1], the Potency is 4.9 µM (active). In addition, the Potency entry in test [3] and in test [4] was “inactive” in each case.

Take `CC1CCc2cc(F)cc3c(=O)c(C(=O)O)cn1c23` (stereo not drawn): the Potency result in test [2] and in test [3] was “inactive” in each case.

Consider `O=C(O)c1cccc(N(Cc2cccnc2)c2ccc(OC(F)F)c(OC(F)F)c2)c1`, for which the Potency in test [1] was 25.2 µM (active). Besides, the Potency entry in test [3] and in test [4] was “inactive” throughout.

For the compound `CCOC(=O)[C@H](CCc1ccccc1)N[C@H]1CCc2ccccc2N(CC(=O)O)C1=O`, in test [2], the Potency is 12.9 µM (active).
